“And” between values parts separate entries of the source, which are not always exact repeats. Equal entries are not always repeated. The whole screen tested about 310,000 compounds, of which about 17,000 (5.5%) were called active. A call without a number means that no potency is given here. Not shown: some 11% with an inconclusive outcome. The full list was thinned out, with actives kept by preference. Values without a mark were called inactive. The call rests on the fitted dose curve; in most records, active means well fitted inhibition curve with a large enough effect; inconclusive means small, poorly fitted or top-dose-only effect, or effect the other way; inactive means no such curve, though single readings can be large or run the other way.
target: Nuclear receptor ROR-gamma (Mus musculus) (UniProt P51450); assay: qHTS for inhibitors of ROR gamma transcriptional activity; settings: Drosophila S2 Gal4-RORgamma UAS-luciferase reporter, 20 h; series mostly up to 53.6 µM; further: nearly all actives have a fitted effect of over 60% in size
Sequence (P51450 whole entry, looked up, the tested form may be a part): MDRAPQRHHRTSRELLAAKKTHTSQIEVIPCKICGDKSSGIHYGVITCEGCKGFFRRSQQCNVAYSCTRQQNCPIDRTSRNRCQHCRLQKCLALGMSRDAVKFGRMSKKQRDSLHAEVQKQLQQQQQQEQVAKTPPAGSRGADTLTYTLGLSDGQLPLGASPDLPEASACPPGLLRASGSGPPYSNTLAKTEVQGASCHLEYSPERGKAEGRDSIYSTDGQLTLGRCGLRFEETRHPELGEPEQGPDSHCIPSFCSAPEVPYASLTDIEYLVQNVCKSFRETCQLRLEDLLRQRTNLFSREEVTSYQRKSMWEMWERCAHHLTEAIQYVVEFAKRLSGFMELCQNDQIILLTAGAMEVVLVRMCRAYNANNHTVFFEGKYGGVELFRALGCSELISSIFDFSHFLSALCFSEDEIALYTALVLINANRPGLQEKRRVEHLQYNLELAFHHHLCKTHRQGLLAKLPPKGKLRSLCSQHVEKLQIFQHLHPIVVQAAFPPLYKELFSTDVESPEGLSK
Method in brief: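 Luminescence from a UAS-regulated Photinus luciferase reporter in stably transfected Drosophila Schneider cells is measured; decreased signal marks ROR gamma inhibition. Fusion expression is induced by 700 uM copper sulfate for 20 hr.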
Potency means the concentration at half of the fitted maximal effect.

Row | Compound | Potency | activity change, negative = inhibition
1 | CCCN1CCN(C(=O)CCCNC(=O)c2ccc(Cl)cc2)CC1 | inactive | 
2 | Cc1cccc(-c2nc3ccc(C(=O)NCCN4CCN(C)CC4)cc3nc2-c2cccc(C)c2)c1 | 12.6 µM (active) | 
3 | O=C(Nc1nncs1)c1ccccc1NS(=O)(=O)c1cccs1 | inactive | 
4 | Cc1ccc(N2C(=O)S/C(=C/c3cn(C)c4ccccc34)C2=O)cc1 | inactive | 
5 | CCC(C)N1CC(=O)N2Cc3[nH]c4ccccc4c3C[C@H]2C1=O (some centres undefined) | inactive | 
6 | O=C(N/N=C/c1ccc(OC(=O)c2ccccc2Cl)cc1)c1ccc(O)cc1 | inactive | 
7 | Cc1cc2nc(C(F)(F)F)cc(-c3cccs3)n2n1 | inactive | 
8 | CCn1c(SCC(=O)NC2CCCC2)nnc1-c1ccoc1C | inactive | 
9 | C=C1C(=O)C23C(O)C1CCC2[C@]12COC3(O)C(O)C1C(C)(C)CC[C@H]2O (some centres undefined) | 0.708 µM (active) | 
10 | O=C(Cc1cccs1)Nc1ccc([N+](=O)[O-])cc1 | inactive | 
11 | O=c1[nH]cnc(O)c1C(c1ccc(F)cc1)c1c(O)nc[nH]c1=O | inactive | 
12 | CCOc1ccc(/C=N/Nc2nncc(-c3ccccc3)n2)cc1OC | inactive | 
13 | Cc1ccc(-n2ncc3c2CC(C)(C)CC3NC(=O)CCc2cnn(C)c2)cc1 (centres undefined) | inactive | 
14 | CN(C(=O)CCNC(=O)Cn1ccc2ccccc2c1=O)c1ccc(Br)cc1 | inactive | 
15 | O=c1nc(N/N=C/c2ccco2)cn[nH]1 | inactive | 
16 | Cc1cc(-c2nnc(SCC(=O)Nc3ccc(F)cc3)n2N)n[nH]1 | inactive | 
17 | COc1ccc(CS(=O)/C(Cl)=C(/Cl)C(=O)Nc2ccc(OC)nc2)cc1 (centres undefined) | 1.12 µM (active) | 
18 | COc1ccc2cc(S(=O)(=O)Nc3ccccn3)ccc2c1 | inactive | 
19 | Cc1[nH]n(-c2cccc(Cl)c2)c(=O)c1-c1ccc(Cl)cc1 | inactive | 
20 | c1ccc(-c2cc(-c3nnc4sc(-c5ccccn5)nn34)[nH]n2)cc1 | inactive | 
21 | COc1ccc(N2C(=O)C3CCCN3C2c2cccc(OC)c2)cc1 (centres undefined) | inactive | 
22 | Cc1cccc(CCNS(=O)(=O)c2ccc3c(c2)NC(=O)CO3)c1 | inactive | 

Row | Compound | Potency | activity change, negative = inhibition
23 | COc1cc(NC(=O)C2=C(C)OCCS2)c(Cl)cc1C(=O)NCCN1CCN(C)CC1 | inactive | 
24 | O=S(=O)(NCc1ccccn1)c1ccc(F)cc1 | inactive | 
25 | COc1cccc(NC(=O)NCc2ccc(F)cc2)c1 | inactive | 
26 | CC(C)CCSc1ncnc2c1oc1nc3c(cc12)COC(C)(C)C3 | inactive | 
27 | O=C(Cc1cccc2ccccc12)NCCC1=CCCCC1 |  | 11.1% [at 10 µM]
28 | O=S(=O)(c1ccc(Br)cc1)N1CCC(c2nc3ccccc3[nH]2)CC1 | inactive | 
29 | CCc1ccc(NC(=O)CCNS(=O)(=O)c2cccs2)cc1 | inactive | 
30 | COC(=O)/C=C/C(=O)NCc1ccco1 | inactive | 
31 | CCc1ccccc1N(CC(=O)NCC1CCCO1)C(=O)CCC(=O)Nc1nccs1 (centres undefined) | inactive | 
32 | CN(C)CCCn1c(=O)n(Cc2ccccc2)c(=O)c2c3c(sc21)CCCCC3 | inactive | 
33 | O=C(COc1ccc2ccc(=O)oc2c1)NCC(O)c1ccccc1 (centres undefined) | inactive | 
34 | COCCCNC(=S)NNC(=O)C(O)(c1ccccc1)c1ccccc1 | inactive | 
35 | C=CCn1c(CCNC(=O)c2cccs2)n[nH]c1=S | 17.8 µM (active) | 
36 | O=C(NCCCn1ccnc1)/C(=C\c1ccccc1F)NC(=O)c1ccccc1 | inactive | 
37 | O=C(NCc1ccco1)/C(=C/c1ccco1)NC(=O)c1ccccc1 | inactive | 
38 | Cc1ccc(/C=N/NC(=O)c2cc3ccccc3cc2O)o1 | 1.41 µM (active) | 
39 | Cc1ccccc1N/N=C/c1ccc(N2CCOCC2)cc1 | inactive | 
40 | CCOc1ncccc1C(=O)OCc1cn2cc(Cl)ccc2n1 | inactive | 
41 | CC(C)c1nc2ccc(C(=O)O)cc2[nH]1 | 8.91 µM (active) | 
42 | COc1cc2c(cc1OC)C(c1cccc([N+](=O)[O-])c1)=NCC2 | inactive | 
43 | S=C1SCN(CCN2CCOCC2)CN1Cc1ccccc1 | inactive | 
44 | CC(C)NC(=O)CCCn1c(=S)[nH]c2cc3c(cc2c1=O)OCO3 | inactive | 

Row | Compound | Potency | activity change, negative = inhibition
45 | COc1ccc(OCC(=O)Nc2ccc(NC(=O)c3ccco3)c(C)c2)cc1 | inactive | 
46 | COc1ccc(/C=C/C(=O)c2ccc(OC)cc2O)cc1 | 8.91 µM (active) and 316 nM (active) | 
47 | O=C(Nc1ccc(NC(=O)c2ccccc2F)cc1)c1ccccc1F | inactive | 
48 | CC(=O)Nc1cccc(NC(=O)CSc2nccn2Cc2ccc(F)cc2)c1 | inactive | 
49 | Cc1cc(OCC(=O)Nc2c(C)n(C)n(-c3ccccc3)c2=O)ccc1[N+](=O)[O-] | inactive | 
50 | O=C(COC(=O)c1ccc(Oc2ccccc2)cc1)Nc1nnc(-c2ccccc2)o1 | 2.82 µM (active) | 
51 | COC(=O)c1ccc(COC(=O)c2cnc(Cl)c(Cl)c2)cc1 | inactive | 
52 | CCC1Oc2ccccc2N(CC(=O)NCCCN2CCN(CC)CC2)C1=O (centres undefined) | inactive | 
53 | C=CCOc1ccccc1NC(=O)CN1C(=O)CNC1=O | inactive | 
54 | CCCCN1C(=S)NC[C@@H]1C(C)CC (some centres undefined) | 3.55 µM (active) | 
55 | Cc1ccc(C(=O)N/N=C\c2cc(Br)c(Br)o2)cn1 | 11.2 µM (active) | 
56 | Cn1c(-c2ccco2)nc2cc3ccccc3cc21 | 6.31 µM (active) | 
57 | Cc1cccc(NS(=O)(=O)c2ccc(C(=O)NCC(C)(C)N3CCOCC3)cc2)c1C | inactive | 
58 | COc1cc(NC(=O)CSc2ccc(-c3cccnc3)nn2)cc(OC)c1 | inactive | 
59 | COCCN(C(=S)Nc1ccccc1OC)C1CCN(C(C)C)CC1 | inactive | 
60 | CCOC(=O)N1CCC(N2Cc3cccc(C(=O)Nc4ccc(S(=O)(=O)N(CC)CC)cc4)c3C2=O)CC1 | inactive | 
61 | Cc1cc(CNC(=O)C2CCC(=O)N(CCc3ccc(Cl)cc3)C2)no1 (centres undefined) | inactive | 
62 | Cc1cc(NC(=O)CCC(=O)N(CC(=O)NC2CCCC2)c2ccc(F)cc2)no1 | inactive | 
63 | O=C(CCc1nnc2ccc(NCc3ccccc3Cl)nn12)NCC1CCN(C2CCCC2)C1 (centres undefined) | inactive | 
64 | Cc1ccc(NC(=O)c2c(NC(=O)CCC(=O)O)sc3c2CCCCC3)cc1 | inactive | 
65 | O=C(CN1CCN(C(=O)C2CCCO2)CC1)Nc1c(Cl)cccc1Cl (centres undefined) | inactive | 
66 | Cc1ccc(C2NC(=S)NC3=C2N2CCC3CC2)cc1 (centres undefined) | 11.2 µM (active) | 

Row | Compound | Potency | activity change, negative = inhibition
67 | COc1cc(/C=N/NC(=S)Nc2cccnc2)cc(OC)c1O | 6.31 µM (active) | 
68 | Cc1ccc(C)c(NC(=O)NNC(=O)c2ccc3ccccc3c2O)c1 | inactive | 
69 | O=C(COc1ccc([N+](=O)[O-])cc1)Nc1ccc(N2CCCC2)cc1 | inactive | 
70 | CNC(=O)c1[nH]cnc1C(=O)N[C@@H](CC(C)C)C(=O)OCc1ccccc1 | 10 µM (active) | 
71 | CCC(C)NC(=O)c1nn(C)c(=O)c2ccccc12 (centres undefined) | inactive | 
72 | COC(=O)c1ccccc1NC(=O)c1ccccc1NS(C)(=O)=O | inactive | 
73 | COc1ccc(C(=O)Nc2ccc(NC(=O)C(C)C)nc2)cc1 | inactive | 
74 | CCC(C)C(NC(=O)C1CCC(=O)N1C(=O)OCc1ccccc1)C(=O)NC(C(=O)N1CCCC1C(N)=O)C(C)CC (centres undefined) | inactive | 
75 | Cc1ccc(C(=O)N/C(=C\c2cn(S(=O)(=O)N(C)C)c3ccccc23)C(=O)N2CCCC2)cc1 | inactive | 
76 | O=C(OC1CCOC1=O)c1ccc(-c2nc3ccccc3s2)s1 (centres undefined) | 3.55 µM (active) | 
77 | CC(=O)N1c2ccc(S(=O)(=O)NCCC(=O)N(C)C3CCCCC3)cc2CC1C (centres undefined) | inactive | 
78 | Cc1cc(NC(=O)CCN2CCN(Cc3ccccc3)CC2)ccc1Br | inactive | 
79 | Cc1ccc(SC(CC(=O)c2ccc(C(C)(C)C)cc2)C(=O)O)cc1 (centres undefined) | 1.41 µM (active) | 
80 | CCOc1cc(-c2noc(CCCC(=O)NC3CCCCC3)n2)ccc1OC | inactive | 
81 | COc1ccc(C2NC(=O)N(C)C(C)=C2[N+](=O)[O-])cc1 (centres undefined) | inactive | 
82 | O=S(=O)(Cc1cc(Cl)nc(-c2cccnc2)n1)c1ccccc1 | inactive | 
83 | COc1ccc2c(c1)C(NS(=O)(=O)OCC(Cl)(Cl)Cl)CCC2 (centres undefined) | inactive | 
84 | CC1=NN(C(N)=S)C(=O)C1N=Nc1cc(Cl)ccc1Cl (centres undefined) | 1.41 µM (active) | 
85 | CC(C)C(NS(=O)(=O)c1cccs1)C(=O)Nc1nc(C(C)(C)C)cs1 (centres undefined) | 11.2 µM (active) | 
86 | CC(=O)Nc1ccc(S(=O)(=O)N2CCC(C(=O)NC3CC3)CC2)cc1 | inactive | 
87 | COc1cccc(CNC(=O)c2cccnc2Sc2ccc(Cl)cc2)c1 | inactive | 
88 | Cc1ccsc1C(=O)OCC(=O)c1cc(C)n(CC2CCCO2)c1C (centres undefined) | 3.98 µM (active) | 

Row | Compound | Potency | activity change, negative = inhibition
89 | S=c1nc2ccccc2c2nc(-c3cccnc3)[nH]n12 | 0.447 µM (active) | 
90 | Cc1ccc(N=C2NC(=O)/C(=C/C=C/c3ccco3)S2)cc1C | inactive | 
91 | CN(CCc1ccccn1)C1CCCN(S(=O)(=O)c2ccccc2Cl)C1 (centres undefined) | inactive | 
92 | COc1ccc(N2CCN(S(=O)(=O)c3ccc4c(c3)N(C(C)=O)CCO4)CC2)cc1 | inactive | 
93 | CC1CCN(CCCn2c(SCC(=O)NC3CCCC3)nc3ccccc3c2=O)CC1 | inactive | 
94 | Cc1cccc(NC(=S)NCCc2ccc(Cl)cc2)c1C | 5.62 µM (active) | 
95 | CCCC(=O)N1CCC(CCC(=O)NC2CC2)CC1 | inactive | 
96 | Cc1ccc(N(NC(=O)C(C)(C)O)C(=O)c2ccccc2)cc1C | inactive | 
97 | CCC(=O)c1cn(CCOc2ccccc2OC)c2ccccc12 |  | -12.4% [at 1.91 µM]
98 | CC(C)c1ccc(/C=C2\NC(=O)NC2=O)cc1 | inactive | 
99 | CC(=O)N1CCCc2cc(S(=O)(=O)N3CCCC(C(=O)N4CCN(c5cccc(Cl)c5)CC4)C3)ccc21 (centres undefined) | 5.62 µM (active) | 
100 | CCNCc1cc2cc(C)ccc2[nH]c1=O | inactive | 
101 | Cc1ccc(S(=O)(=O)N2CCN(C(=O)CSc3cc(C)ccc3C)CC2)c(C)c1 | 3.16 µM (active) | 
102 | CCOc1ccc(N(C(=O)c2snc(C(N)=O)c2N)C(C(=O)NCC2CCCO2)c2c[nH]c3ccccc23)cc1 (centres undefined) | inactive | 
103 | CCOc1ccccc1NC(=S)N1CCN(c2cccc(C)c2C)CC1 | 6.31 µM (active) | 
104 | CCN(CC)CCN1C(=O)C2C(C(=O)Nc3ccc(Br)cc3)C3C=CC2(O3)C1C(=O)NC1CCCCC1 (centres undefined) | inactive | 
105 | CCCn1c(=S)[nH]c2ccc(C(F)(F)F)cc21 | inactive | 
106 | COc1ccccc1N1CCN(C(=O)c2cc(=O)c3cc(C)ccc3o2)CC1 | inactive | 
107 | O=C(NCc1ccco1)/C(=C\c1cccc([N+](=O)[O-])c1)NC(=O)c1ccco1 | inactive | 
108 | CC(=O)c1ccc2c(ccc3ccccc32)c1 | inactive | 
109 | C=CCOC(=O)C1=C(C)OC(N)=C(C#N)C1c1ccc(F)cc1 (centres undefined) | inactive | 

Source: PubChem BioAssay AID2551 (National Center for Advancing Translational Sciences (NCATS), 2010)
